From PubChem BioAssay
DRD3 antagonist = D3 dopamine receptor (human) antagonism; D3R cells, DiscoveRx beta-arrestin luminescence, antagonist mode; hits give low values; max response, negative = inhibition, %; P35462; 360,000 compounds, 2.5% hits; in the data active = max response below about -50%; inconclusive = no clear call, values can overlap the other calls; also: % is scaled to controls: 0 for no effect and ±100 for the full control effect
Target sequence (P35462 whole entry, looked up): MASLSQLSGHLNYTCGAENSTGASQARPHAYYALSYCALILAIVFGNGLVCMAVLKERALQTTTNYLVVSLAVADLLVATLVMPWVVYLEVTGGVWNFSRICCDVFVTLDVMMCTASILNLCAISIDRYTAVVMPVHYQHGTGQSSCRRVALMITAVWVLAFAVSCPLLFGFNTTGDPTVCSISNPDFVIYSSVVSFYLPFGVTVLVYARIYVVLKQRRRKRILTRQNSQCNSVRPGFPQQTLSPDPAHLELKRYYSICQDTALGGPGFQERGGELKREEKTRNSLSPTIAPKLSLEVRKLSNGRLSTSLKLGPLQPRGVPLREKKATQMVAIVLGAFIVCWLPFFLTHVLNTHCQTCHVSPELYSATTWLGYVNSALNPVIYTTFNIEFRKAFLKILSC
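Cells expressing the human receptor were seeded at 1500 cells/well, incubated overnight at 37 degrees C in 5% CO2, then exposed to library compounds with dopamine controls for 90 minutes at 37 degrees C before luminescent detection.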
HepG2 tox = kills HepG2 cells in TGF-b inhibitor counter-screen; HepG2 CAGA-GFP viability, ATP luminescence, 18 h; Potency, µM (highest dose often 46.1 µM), for inactives: at the top dose activity change, negative = cytotoxicity, usual class: cytotoxic; 410,000 compounds, 0.76% hits; also: potency is read from the fitted curve at half-maximal effect
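CellTiter-Glo luminescence gave cytotoxicity after 18 hours at 37 degrees C. The cells were HepG2 CAGA-GFP in 1% FBS DMEM, stimulated with 500 pg/mL TGF-beta after compound addition. %Activity was normalised to no-cell wells (complete cell-killing) and DMSO (no toxicity), and curves were fitted and classified.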
TGFb inhibitor = blocks TGF-b signaling | 410,000 compounds, 1.2% hits | AID 588855 | Potency, µM (titrated, usually from 46.1 µM), for inactives: at the highest dose activity, negative = inhibition, actives largely listed as inhibitors | HepG2 CAGA-GFP TGF-b/SMAD3 reporter, GFP fluorescence, 18 h; TGF-beta stimulated, 500 pg/mL final; also: potency is read from the fitted curve at half-maximal effect; % is scaled to controls: 0 for no effect and ±100 for the full control effect; nearly all actives have a fitted effect of over 65% in size
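Smad-responsive CAGA-GFP expression was quantified in HEPG2 cells exposed to compounds and 500 pg/mL final TGF-beta for 18 h at 37 degrees C; unstimulated wells defined full inhibition.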
S2 tox = reduces viability in counter-screen for ATXN expression inhibitors. AID 651635. S2 cells (HEK-293 line with an ATXN2-luciferase reporter) viability, CellTiter-Fluor protease fluorescence, 24 h. Potency, µM (series often up to 56.7 µM), usual class: cytotoxic. 400,000 compounds, 0.49% hits; also: potency is read from the fitted curve at half-maximal effect; nearly all actives have a fitted effect of over 40% in size
ATXN2 expr inh = reduces ATXN2 reporter expression in HEK-293 cells. Potency, µM (doses to about 57 µM), for the others: top-dose activity change, negative = inhibition, actives largely listed as inhibitors. HEK-293 ATXN2-luciferase reporter, luminescence, 24 h. 360,000 compounds, 0.72% hits. AID 1745845; also: potency is read from the fitted curve at half-maximal effect; % is scaled to controls: 0 for no effect and ±100 for the full control effect; nearly all actives have a fitted effect of over 55% in size
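ATXN2-luciferase reporter cells (luciferase flanked by upstream and downstream ATXN2 gene portions) were treated 24 h at 37 °C with compounds at up to 57 uM. SteadyGlo luminescence gave expression; GF-AFC fluorescence gave viability.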
D3 ag = D3 dopamine receptor (human) agonism. P35462. D3R DiscoveRx beta-arrestin cells, luminescence, 90 min. max activation, %. 410,000 compounds, 0.58% hits; in the data active = max activation above about 30%; also: 0% is about no effect
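Cells at 1500/well, incubated overnight, then treated with pinned compounds (dopamine as control) for 90 min at 37 degrees C. DiscoveRx reagent added for 30 - 60 minutes at room temperature; luminescence read.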
An asterisk follows results filed as active; i = inactive; ? = inconclusive; / = not tested or not shown; [ ] = dose if it differs, or a comment. Shown are actives, neighbours in structure and some others; about 4.8% of the full set was active somewhere. Unless noted, calls follow the shape of the dose curve; as a rule, active = well fitted curve in the direction sought with a large enough effect; inconclusive = small, poorly fitted or top-dose-only effect, or another doubt; inactive = no such curve, though single readings can be large; an effect the other way counts as inactive or inconclusive.

SMILES	DRD3 antagonist	HepG2 tox	TGFb inhibitor	S2 tox	ATXN2 expr inh	D3 ag
O=C(NCC(c1cccs1)S(=O)(=O)c1cccs1)c1ccccc1 (stereo unspecified)	/	1%	1%	/	/	-8
Cc1ccc(S(=O)(=O)n2ccc3cccnc32)cc1	10	1%	-3%	i	6%	9
Cc1cc2c(c(=O)n1Cc1cccnc1)C(c1cccs1)C(C#N)=C(N)O2 (stereo unspecified)	-51*	-19%	-19%	i	-5%	-7
COc1ccc(OCC(O)CN2CCCCCC2)cc1 (stereo unspecified)	-54*	9%	-6%	i	-7%	-15
O=C(NCCCN1CCOCC1)c1ccc2c(c1)N(Cc1cccc(Cl)c1)C(=O)c1ccccc1S2	/	11µM*	?	/	/	-22
Cc1ccc(C(=O)N(Cc2nnc(-c3ccccc3Cl)o2)C2CC2)o1	0	10µM*	-3%	i	/	-3
O=C(c1ccc(Br)o1)N1CCN(Cc2ccc3c(c2)OCO3)CC1	-81*	-11%	0%	i	-21%	-4
CCOC(=O)c1[nH]c(C)c(CCC(=O)N2CCN(c3cc(Cl)ccc3C)CC2)c1C	/	-27%	11µM*	?	-8%	1
Cc1cnc(-n2ncc(C(=O)NCc3ccncc3)c2C(C)C)nc1-c1ccc(F)cc1	/	/	/	i	/	/
COc1cc2c3c(cccc3c1)C(=O)N(CCN1CCCC1)C2=O	0	19%	14µM*	i	/	-1
CS(=O)(=O)N(CC(=O)N1CCN(Cc2ccccc2)CC1)c1ccccc1Br	-58*	-38%	-17%	i	62%	-20
CCOc1ccc(S(=O)(=O)N2CCN(CC)CC2)cc1NC(=O)c1ccccc1F	-11	-23%	-2%	i	-5%	2
O=C(NCC1CCCCC1)c1cccc(-c2ccc(O)cc2)c1	-3	-78%	13µM*	i	-28%	-6
O=C1C2ON(c3ccccc3)C(c3cccnc3)C2C(=O)N1c1ccccc1 (stereo unspecified)	-2	-1%	-23%	i	3%	7
CC(C)C(O)(C#CCN1CCCC1)c1ccccc1 (stereo unspecified)	-19	-1%	4%	?	-9%	-24
O=C(N/N=C/c1cc([N+](=O)[O-])ccc1O)C1CC1	-86*	-38%	-2%	?	/	-27
Oc1ccccc1C(Nc1nccs1)c1ccc2cccnc2c1O (stereo unspecified)	-8	-17%	?	i	7.1µM*	33*
CCn1c2ccccc2c2cc(/C=N/NC(=O)c3cccc(C)c3)ccc21	-27	-43%	-8%	i	?	-6
CCN(CC)CCOC(=O)c1ccc(N)cc1Cl	/	/	/	i	/	-9
CCn1c(SCC(=O)Nc2ccccc2-c2ccccc2)nnc1-c1ccoc1C	2	5%	-24%	i	-22%	-9
CCc1cccc2c(CCO)c[nH]c12	/	/	/	i	17%	/
C=C1C=C(C)n2ncc(C(=O)Nc3ccc(F)cc3F)c2N1	/	5%	12%	/	/	/
Cc1cccc(NC(=O)CSc2ncc(-c3ccc(Br)cc3)[nH]2)c1	/	13µM*	?	?	?	-9
CCCn1nc2cc(C(=O)NCc3ccc4c(c3)OCO4)ccc2c1OCC	-13	-12%	-28%	i	1%	-6
CCN1C(=O)[C@H]2[C@@H](c3ccc(C)cc3)N3C(=O)N(c4ccc(C)cc4)C(=O)[C@@]3(Cc3ccccc3)[C@H]2C1=O	43	1%	?	i	9%	48*
SMILES	DRD3 antagonist	HepG2 tox	TGFb inhibitor	S2 tox	ATXN2 expr inh	D3 ag
Cc1cc(NC(=O)CNCC(c2ccccc2)N(C)C)c([N+](=O)[O-])cc1C (stereo unspecified)	-54*	0%	37%	/	/	3
CCOc1cc(/C=N/NC(=O)c2cc(-c3cccc(OC)c3)nc3ccccc23)ccc1O	96	-1%	?	?	?	35*
O=C1C=Cc2cccc3ccc(O)c1c23	?	-5%	-2%	i	7.1µM*	-16
Cc1ccc(C(=O)n2nc(C)c(S(=O)(=O)N3CCCCCC3)c2C)cc1	/	3%	0%	i	-2%	-11
CCOC(=O)C1=C(C)N=c2s/c(=C\c3ccc(OC(C)=O)cc3)c(=O)n2C1/C=C/c1ccccc1 (stereo unspecified)	4	1%	2%	i	-10%	-11
CCN(CC)S(=O)(=O)c1ccc2oc(SCC(=O)NC3CC3)nc2c1	14	-15%	?	i	5%	4
CCCS(=O)(=O)c1ncc(Cl)c(C(=O)Nc2sc3c(c2C(=O)NCC)CCCC3)n1	/	-15%	?	/	/	/
COc1ccc(-n2sc3ccccc3c2=O)cc1	-18	13µM*	20µM*	/	?	-13
Cc1cccc2c1CC[C@H](CN1CCC(c3c(Cl)cccc3Cl)CC1)C[C@@H]2O	/	/	/	/	-24%	/
Cn1cnc([N+](=O)[O-])c1S(=O)(=O)c1ccc(Cl)cc1	-68*	18µM*	11µM*	?	?	-25
CCC(=O)N(C1=C(NC(C)C)C(=O)c2ccccc2C1=O)C(C)C	-7	-35%	?	i	-22%	6
O=P(CCCCCCCCCP(=O)(c1ccccc1)c1ccccc1)(c1ccccc1)c1ccccc1	3	-98%	?	22µM*	25µM*	0
COc1cccc2ccc(/C=C/c3ccc4c(c3)OCO4)nc12	/	4%	8%	/	/	/
CCc1nn(C(C)C(=O)NCCN2CCN(c3cccc(C)c3C)CC2)c(=O)c2cc3occc3n12 (stereo unspecified)	-59*	-29%	?	i	?	-9
CC(NC(=O)C1CCCN(S(=O)(=O)c2cccc3nonc23)C1)c1ccccc1 (stereo unspecified)	-61*	-50%	-21%	i	-7%	-30
CCOC(=O)c1ccc(NC(=O)c2c(NCc3cc(OC)ccc3OC)sc3c2CCC3)cc1	/	-30%	-25%	?	0%	7
CC(N)c1csc(NC(=O)c2cc(C(C)(C)C)nn2Cc2ccccc2)n1 (stereo unspecified)	-12	-99%	22µM*	i	?	-4
Cc1ccc(C(=O)C2CCNCC2)cc1	-65*	-15%	0%	i	4%	-6
Cc1cccc(OCC(=O)N(Cc2cccc(Cl)c2)Cc2ccco2)c1C	/	-40%	/	/	/	-12
